Assay outcomes from PubChem.
Hits are enriched below; roughly 2.4% of the tested compounds scored in any of these assays.
D2 antag: antagonizes the human D2 dopamine receptor; P14416; HEK293 TREx D2 cells, calcium flux, dopamine EC80; inhibition, % at 10 µM; 340,000 tested, 2% active; AID 485344; in the data active = inhibition above about 30%; inactive = below that, where a call was filed; note: 0% is about no effect
Target sequence (P14416 whole entry, looked up): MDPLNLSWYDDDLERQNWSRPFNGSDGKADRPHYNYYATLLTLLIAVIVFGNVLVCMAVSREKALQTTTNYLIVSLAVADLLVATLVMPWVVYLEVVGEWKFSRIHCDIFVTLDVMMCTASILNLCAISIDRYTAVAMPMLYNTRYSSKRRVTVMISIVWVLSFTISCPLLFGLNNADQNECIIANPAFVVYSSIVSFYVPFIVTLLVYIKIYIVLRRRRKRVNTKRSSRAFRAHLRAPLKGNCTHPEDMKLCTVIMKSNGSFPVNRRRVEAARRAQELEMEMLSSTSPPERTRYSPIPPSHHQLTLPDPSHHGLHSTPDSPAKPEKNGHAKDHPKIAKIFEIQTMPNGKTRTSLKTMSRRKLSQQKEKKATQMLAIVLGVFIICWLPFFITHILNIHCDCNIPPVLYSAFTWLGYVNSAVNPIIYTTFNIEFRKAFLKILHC
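HEK293 T-REx D2 cells, tet-induced, calcium dye no-wash. Cpd pintool add, 180 s kinetic, then EC80 DA, 180 s kinetic. Ca flux read.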
D2 PAM-1: positive allosteric modulators of human D2 dopamine receptor | P14416 | HEK293 T-REx D2, calcium flux, EC20 dopamine potentiation | potentiation, % at 10 µM | 340,000 tested, 0.34% active;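 active = potentiation over 3 SD above the plate norm, cut at about 30% in these data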; note: 0% is about no effect
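Cells plated with tetracycline inducer and held overnight at 30 C; calcium dye loaded 30–90 min at room temperature; baseline taken, compound added and read 180 s; EC20 dopamine then added and read 180 s.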
D2 ag-1: agonists of human D2 dopamine receptor; P14416; HEK293 T-REx D2 cells, calcium flux agonist mode; activation, % at 2 µM; 340,000 tested, 0.53% active; AID 485358;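 active = activation over 3 SD above normal in the single-dose calcium agonist read, cut at about 30% in these data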; note: 0% is about no effect
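Tetracycline-induced HEK293 T-REx cells with force-coupled D2 receptor, plated overnight at 30 C, loaded with no-wash calcium dye. After a 10 s baseline, compound was pin-added and calcium flux read kinetically for 180 s; calcium rises flagged agonists.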
D2 ag-2: activates the human D2 dopamine receptor. P14416. DiscoveRx PathHunter D2 beta-arrestin, luminescence, 90 min; 100% = 57 uM dopamine signal. activation, % (no concentration beside the values). 360,000 tested, 0.084% active; in the data active = activation above about 40%; inconclusive = between about 15% and that limit
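Agonist mode: compounds alone added to overnight-plated D2 PathHunter cells for 90 min at 37 C, with 57 uM final dopamine (EC100) defining full response. Beta-arrestin recruitment detected by chemiluminescent reagent, read after 1 h at ambient temperature.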
D2 PAM-2: positive allosteric modulators of human D2 dopamine receptor. P14416. potentiation, % (concentration not given with the values). AID 624464. DiscoveRx D2 beta-arrestin cells, luminescence, 90 min; 100% = 57 uM dopamine signal. 360,000 tested, 0.23% active; in the data active = potentiation above about 50%; inconclusive = mostly about 30% to 49%
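D2 cells co-treated with compound plus 50 nM dopamine (EC20) for 90 min at 37 deg C to detect potentiation. Beta-arrestin recruitment was read as enzyme-fragment luminescence after 1 h at ambient temperature. Full response was set by 57 uM dopamine.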
* hit, by the source's call; ? = inconclusive; . = no result given.

SMILES | D2 antag | D2 PAM-1 | D2 ag-1 | D2 ag-2 | D2 PAM-2
COc1ccc(Cl)cc1C(=O)NCC(c1ccco1)N1CCCC1 (configuration not stated) | 29 | -17 | -1 | -2 | -20
Cn1c2c(c(=O)n(C)c1=O)C(C(F)(F)F)(C(F)(F)F)N=C(CCC1CCCCC1)N2 | 10 | -3 | 4 | 4 | 4
O=C(O)CCCC(=O)N1N=C(c2ccccc2)CC1c1ccc2c(c1)OCO2 (configuration not stated) | -16 | -3 | 1 | 1 | -8
Cc1cnc(CNC(=O)C2CCC(=O)N(CCc3ccc(Cl)cc3)C2)cn1 (configuration not stated) | -8 | -7 | -1 | -2 | -1
CC1=Nc2cccc3cccc(c23)N1 | -1 | 14 | 0 | 7 | 56*
Cc1ccc(-c2nc3ccc([N+](=O)[O-])cc3[nH]2)cc1 | 45* | 0 | 0 | 0 | -1
CCSc1nnc(NC(=O)c2cc(C)on2)s1 | 56* | . | 2 | -3 | -7
COc1cc(S(=O)(=O)NC2CCSc3ccccc32)ccc1NC(C)=O (configuration not stated) | 6 | 33* | -2 | -2 | -5
OCCN1CCN(CCCN2c3ccccc3Sc3ccc(C(F)(F)F)cc32)CC1 | 60* | . | . | . | .
COc1ccccc1N1CCN(CC(=O)c2c(C)[nH]c3cc(C)ccc23)CC1 | 64* | -30 | 0 | -3 | -14
CCN1CCCC1CNC(=O)c1csc2c1CCCC2 (configuration not stated) | 86* | -18 | -2 | -2 | -29
O=C(CCCN1CCC(O)(c2ccc(Br)cc2)CC1)c1ccc(F)cc1 | 79* | -20 | 1 | -4 | -33
CC1(C(=O)NS(=O)(=O)c2cccs2)CCN1C(=O)C1CCCCC1 (configuration not stated) | . | . | . | -4 | -5
CC(C)NS(=O)(=O)c1ccc(OCC(=O)N2CCc3ccccc3C2)cc1 | 30* | 5 | -1 | 2 | -4
Cc1cc(/C(N)=N/OC(=O)c2ccc(Cl)cc2)no1 | -7 | -7 | -1 | 2 | -4
Cc1ccc(CSCC(=O)Nc2ccccc2C(=O)O)cc1 | -9 | -1 | -3 | 5 | 52*
CCOc1c(Cl)cc(C(=O)N(Cc2ccc(N(C)C)cc2)Cc2ccco2)cc1Cl | . | 14 | 1 | . | .
CCCn1c(Nc2ccccc2C)nc2ccccc21 | 42* | -13 | 0 | 0 | -33
CC(=O)N1c2c(cc(Br)cc2S(=O)(=O)NCc2ccccc2)CC1C (configuration not stated) | 0 | . | -3 | 4 | -9
CC(C)(C)OC(=O)N1CCC(c2c(C(=O)NCc3ccco3)cnn2-c2ccccc2Cl)CC1 | . | 2 | 1 | . | .
CCCCCn1c(Sc2ccccc2)nc2c1c(=O)[nH]c(=O)n2C | 31* | 5 | 0 | -1 | -7
COc1cc(/C=C(/C#N)c2nc3ccccc3[nH]2)ccc1OCC(=O)Nc1ccccc1C | -3 | 6 | 22 | -8 | 9
N#Cc1c(-c2ccco2)cc(-c2cccnc2)nc1N | -1 | 18 | 0 | -1 | 5
C=CCNc1nc(N2CCOCC2)nc(N2CCOCC2)n1 | 31* | -14 | -1 | 0 | 1
O=[N+]([O-])c1ccc(N2CCN(CCO)CC2)cc1NCc1ccco1 | 34* | -22 | -1 | -4 | -40
SMILES | D2 antag | D2 PAM-1 | D2 ag-1 | D2 ag-2 | D2 PAM-2
O=S(=O)(NCC1CCN(Cc2ccccc2)CC1)c1ccccc1C(F)(F)F | 54* | -25 | 1 | 1 | -20
COc1ccccc1N1CCN(CC(=O)c2c(C)[nH]c3ccccc23)CC1 | 31* | -26 | 1 | 0 | -34
COC(=O)c1ccc(NC(=O)CSc2nnnn2C2CCCCC2)cc1 | 42* | -1 | 0 | 7 | -9
COc1ccc2c(C(=O)CN3CCSCC3)c[nH]c2c1 | 10 | 15 | -1 | -4 | -3
COc1ccc(-n2c(O)c(/C=N/NS(=O)(=O)c3cc(C)ccc3C)c3ccccc3c2=O)cc1OC | 27 | 0 | 41* | -2 | -14
CCOC(=O)c1c(C)n(C)c2ccc(OC)c(NC(=O)CCN3CCC(Cc4ccccc4)CC3)c12 | 91* | -32 | 0 | -3 | -16
COc1ccc([N+](=O)[O-])cc1NC(=S)NC(NC(C)=O)C(Cl)(Cl)Cl (configuration not stated) | -9 | -19 | 0 | -1 | -27
COc1ccc(C(=O)NNC2=Nc3cccc4cccc2c34)cc1 | 63* | -27 | 2 | 0 | -27
COc1cc2c(cc1OC)C(c1cc3ccc(C)cc3[nH]c1=O)N(C(=O)c1ccco1)CC2 (configuration not stated) | 11 | 9 | 3 | -1 | -5
O=C1C=C(c2cccs2)C[C@H](c2ccccc2)[C@H]1n1nnc([N+](=O)[O-])n1 | -10 | 7 | -1 | ? | 92*
O=C1CCC(=O)N1CCC(c1ccc(F)cc1)c1ccco1 (configuration not stated) | 17 | 9 | 2 | -1 | -17
O=C(COc1ccccc1)NCC(c1ccco1)N1CCN(c2ccccc2F)CC1 (configuration not stated) | 0 | -5 | 34* | ? | -5
CC(C)CCNC(=O)CCc1nnc(Cc2c[nH]c3ccccc23)o1 | -5 | 1 | 1 | -2 | -2
Cc1ccccc1C(=O)Nc1nc2c(s1)CC(C(C)(C)C)CC2 (configuration not stated) | . | 11 | . | . | .
CCc1ccc(S(=O)(=O)Nc2cccc(-c3ccc(N4CCCCC4)nn3)c2)s1 | . | -3 | -1 | . | .
Cc1cc(C)cc(NC(=O)CN2CCN(c3ncccn3)CC2)c1 | -2 | 5 | -1 | 7 | -4
Cc1c(C(=O)NCc2ccc(C(F)(F)F)cc2)sc(=O)n1Cc1ccc(S(=O)(=O)N(C)C)cc1 | . | . | . | 12 | 4
Cn1c(=O)c2c(nc(-n3ccnc3)n2Cc2ccc([N+](=O)[O-])cc2)n(C)c1=O | 31* | -1 | 0 | -3 | -14
Cc1ccc(S(=O)(=O)N2CCCCC2)cc1C(=O)OC(C)C(=O)NC1CCCCC1C (configuration not stated) | -5 | 3 | -1 | -6 | 19
CN(C)C(CNc1ccc(S(C)(=O)=O)cc1[N+](=O)[O-])Cc1ccccc1 (configuration not stated) | -8 | . | 2 | -3 | -12
O=C(CCCCCn1c(=O)[nH]c2ccccc2c1=O)NCc1cccc(Cl)c1 | . | 3 | . | . | .
Cc1nc2ccccc2c2oc(C(=O)NCCCN3CC(C)CC(C)C3)cc12 (configuration not stated) | -9 | -5 | 2 | 0 | -31
N/C(=N\OC(=O)c1ccc2ccccc2c1)c1ccccn1 | 8 | -5 | 1 | ? | 14
O=C1NCN(c2ccccc2)C12CCN(CCCC(c1ccc(F)cc1)c1ccc(F)cc1)CC2 | 69* | -26 | 4 | -7 | -33
